Test results reported in PubChem BioAssay AID1851 (National Center for Advancing Translational Sciences (NCATS), 2009).
In all, about 16,000 compounds went through this assay and about 2,600 (16%) were called active. Inconclusive results (about 20%) are left out. Calls follow the shape of the dose curve; as a rule, active = well fitted curve in the direction sought with a large enough effect; inconclusive = small, poorly fitted or top-dose-only effect, or effect the other way; inactive = no such curve, though single readings can be large or run the other way. These entries were drawn from the full list.

Molecular target: Cytochrome P450 2D6 (Homo sapiens) (UniProt P10635)
Experiment: Cytochrome panel assay with activity outcomes
Conditions: recombinant CYP, pro-luciferin dealkylation, luminescence, p450-cyp2d6; series mostly up to 57.1 µM; activity, negative = inhibition: at the top concentration
% is scaled to controls: 0 for no effect and ±100 for the full control effect.

Sequence of Cytochrome P450 2D6 (Homo sapiens) (P10635 whole entry, looked up): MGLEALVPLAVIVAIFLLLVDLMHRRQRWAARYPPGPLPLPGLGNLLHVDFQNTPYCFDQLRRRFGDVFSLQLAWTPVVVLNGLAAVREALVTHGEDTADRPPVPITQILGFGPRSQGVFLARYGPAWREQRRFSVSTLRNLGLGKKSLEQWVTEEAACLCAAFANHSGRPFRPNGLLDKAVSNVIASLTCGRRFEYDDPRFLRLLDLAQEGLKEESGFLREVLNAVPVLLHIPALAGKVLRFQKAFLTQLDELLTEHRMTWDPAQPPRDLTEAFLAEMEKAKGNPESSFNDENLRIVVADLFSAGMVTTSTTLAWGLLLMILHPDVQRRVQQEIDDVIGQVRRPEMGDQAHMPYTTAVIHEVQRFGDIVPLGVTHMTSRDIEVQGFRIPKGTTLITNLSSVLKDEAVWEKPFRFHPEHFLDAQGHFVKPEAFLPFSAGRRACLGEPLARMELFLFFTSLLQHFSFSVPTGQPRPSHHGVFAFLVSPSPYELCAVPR

Row | Compound | activity, negative = inhibition | AC50
1 | Cn1c(=O)c(CCc2ccccc2)nc2cnc(Nc3ccccc3)nc21 | -1.73% (inactive) | –
2 | COC(=O)[C@@]1(Cc2ccc(F)cc2)[C@@H]2[C@@H](CC(=O)[C@H]2CC(=O)C(=O)N2CCCC2)CN1C(=O)c1ccccc1 | 0.0192% (inactive) | –
3 | CCOC(=O)c1ccc(NC(=O)C2CCCO2)cc1 (centres undefined) | 4.57% (inactive) | –
4 | Cc1cc(Oc2ccccc2)nc(-c2ccccc2)n1 | -9.47% (inactive) | –
5 | CS(=O)(=O)N1CCC2(CCCN(C(=O)Nc3cccc(F)c3)C2)CC1 | -4.34% (inactive) | –
6 | CSc1ccc(CNc2ccc(Cl)cc2)cc1 | -40.9% (inactive) | –
7 | C/C(=N/S(=O)(=O)c1ccc(Cl)c(Cl)c1)OCC(C)(C)C | 8.65% [at 11.4 µM] (inactive) | –
8 | CCCn1c(C)nc2c(c1=O)c1nc3ccccc3nc1n2CCC1=CCCCC1 | -23.2% (inactive) | –
9 | COc1cc(NS(C)(=O)=O)ccc1Nc1c2ccccc2nc2ccccc12 | -12.4% (inactive) | –
10 | Cc1noc(C)c1-c1ccc2ncnc(NC3CCNCC3)c2c1 | -0.394% (inactive) | –
11 | COC(=O)[C@@]1(Cc2ccccc2)[C@@H]2C(=CC(=O)[C@H]2CC(=O)C(=O)N(C)C)CN1C(=O)c1ccccc1 | -11.1% (inactive) | –
12 | O=C(CCCN1CC=C(n2c(=O)[nH]c3ccccc32)CC1)c1ccc(F)cc1 | – | 3.16 µM (active)
13 | COc1cccc(-c2nc(N(C)C)c3ccccc3n2)c1 | – | 12.6 µM (active)
14 | Cc1nn(C)c(C(=O)NNC(=S)Nc2ccc(Cl)cc2)c1[N+](=O)[O-] | -24.6% (inactive) | –
15 | O=C(CCCCCn1c(=S)[nH]c2cc3c(cc2c1=O)OCO3)N1CCN(C2CCCCC2)CC1 | – | 8.91 µM (active)
16 | O=C(NCC1CCCO1)c1nn2c(c1Cl)NC(c1ccc(F)cc1)CC2C(F)(F)F (centres undefined) | 1.28% (inactive) | –
17 | CC(=O)N1CCC2(CCN(Cc3ccncc3)CC2)CC1 | -7.43% (inactive) | –
18 | COc1ccc(/C=C/C(=O)Nc2ccccc2C(=O)N2CCCC2)cc1 | -9.24% (inactive) | –
19 | O=C(NNc1nc2ccccc2s1)C1CC1 | -14.5% (inactive) | –
20 | Cc1cccc(NC(=O)CC2Nc3cccc4cccc(c34)NC2=O)c1 (centres undefined) | – | 14.1 µM (active)
21 | CCOc1ncccc1C(=O)OCC(=O)Nc1cc(C)ccc1C | -28.7% (inactive) | –
22 | Cc1ccc2c(c1)N(CCC(=O)NCCN1CCOCC1)C(=O)CO2 | -18.8% (inactive) | –
23 | CCCc1ccc(-c2cc(C(=O)NN3CCOCC3)c3ccccc3n2)cc1 | -8.77% (inactive) | –
24 | Cc1cc(C(C)(C)C)c(OCCCN2CCOCC2)c(C(C)(C)C)c1 | – | 2 µM (active)
25 | COc1ccc(CNc2ncncc2-c2ccccc2OC)c(OC)c1 | – | 12.6 µM (active)
26 | Cc1cccc(NC(=O)c2cc(=O)c3ccccc3o2)n1 | -8.7% (inactive) | –
27 | COc1ccccc1N1CCN(CCn2c(=O)[nH]c3c([nH]c4ccccc43)c2=O)CC1 | 2.42% (inactive) | –
28 | COc1cccc(-c2[nH]nc3c2C(c2ccc(C)o2)C(C#N)=C(N)O3)c1 (centres undefined) | -18.8% (inactive) | –
29 | CN(C)CCOC(=O)C1(c2ccccc2)CCOCC1 | -21.6% (inactive) | –
